# PubChem BioAssay (EPA / NIEHS)
# The source made the active and inactive calls. The calls were made as follows: active = hit-call score of the fitted dose curve at least 0.9, where 1 is the maximum; inactive = score below 0.9.
# What was measured:
# Conditions in all cases: mRNA level, 48 h; actives raise or lower the signal
# [1] = read-out: MicroRNA 122 (MIR122), gene 406906; assay: LTEA_HepaRG_MIR122: Life Technologies and Expression Analysis (LTEA) Assay for MicroRNA 122 (MIR122) using HepaRG (AID 2283516); also: the transcript read is the microRNA miR-122
# How it was run: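 Human liver HepaRG cultures receive test chemicals for 48 h at eight half-log concentrations from 100 uM. Expression is quantified by qRT-PCR with ACTB/GAPDH/POLR2A normalization and fitted bidirectionally against 0.5% DMSO.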
# [2] = read-out: matrix metalloproteinase-10 (MMP10), MMP10 (gene 4319); assay: LTEA_HepaRG_MMP10: Life Technologies and Expression Analysis (LTEA) Assay for matrix metalloproteinase-10 (MMP10) using HepaRG (AID 2283517)
# How it was run: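 Expression measured by TaqMan qRT-PCR with ACTB/GAPDH/POLR2A normalisation after 48 h chemical exposure of HepaRG cells. Eight half-log concentrations, top 100 uM, 0.5% DMSO vehicle, duplicates; gain or loss fitted against vehicle.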
# MYC, MYC (gene 4609) = assay: LTEA_HepaRG_MYC: Life Technologies and Expression Analysis (LTEA) Assay for MYC using HepaRG (AID 2283518)
# How it was run: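 MYC transcript changes, up or down relative to 0.5% DMSO, from TaqMan qRT-PCR normalized to three housekeeping genes. Human HepaRG cultures received chemicals for 48 h at eight half-log concentrations up to 100 uM, in duplicate.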
# [3] = read-out: matrix metalloproteinase-3 (MMP3), MMP3 (gene 4314); assay: LTEA_HepaRG_MMP3: Life Technologies and Expression Analysis (LTEA) Assay for matrix metalloproteinase-3 (MMP3) using HepaRG (AID 2283519)
# How it was run: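 Fluidigm-based TaqMan qRT-PCR, normalized to ACTB, GAPDH and POLR2A and fitted bidirectionally versus 0.5% DMSO, measured transcript levels. Treatment: duplicate 48 h exposures of HepaRG cells, ~100,000/well, to eight half-log concentrations topping at 100 uM.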
# [4] = read-out: Paternally Expressed 10 (PEG10), PEG10 (gene 23089); assay: LTEA_HepaRG_PEG10: Life Technologies and Expression Analysis (LTEA) Assay for Paternally Expressed 10 (PEG10) using HepaRG (AID 2283520);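 as to AC50: PEG10 transcript by qRT-PCR normalised to ACTB GAPDH and POLR2A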
# How it was run: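 Human HepaRG cultures are dosed for 48 h across an eight-point half-log series starting at 100 uM, with 0.5% DMSO as vehicle and baseline. Gain or loss of PEG10 transcript is measured by qRT-PCR and fitted in both directions.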
# [5] = read-out: Nuclear factor NF-kappa-B p105 subunit (Homo sapiens) (UniProt P19838); assay: LTEA_HepaRG_NFKB1: Life Technologies and Expression Analysis (LTEA) Assay for Nuclear Factor Kappa B Subunit 1 (NFKB1) using HepaRG (AID 2283521);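 also: TaqMan qRT-PCR transcript normalised to ACTB GAPDH and POLR2A housekeeping genes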
# How it was run: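 Differentiated human HepaRG cells were exposed for 48 h in serum-free induction medium to eight concentrations (top 100 uM, half-log steps, 0.5% DMSO), in duplicate. NFKB1 mRNA was measured by TaqMan qRT-PCR, normalized to ACTB/GAPDH/POLR2A, and fitted bidirectionally against DMSO.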
# [6] = read-out: Protein phosphatase 2A (PPP2R4), PTPA (gene 5524); assay: LTEA_HepaRG_PPP2R4: Life Technologies and Expression Analysis (LTEA) Assay for Protein phosphatase 2A (PPP2R4) using HepaRG (AID 2283522)
# How it was run: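 Cells were plated, cultured 48 h, switched to serum-free induction medium, then dosed for 48 h (8 points, max 100 uM, 0.5% DMSO). RNA was isolated and PPP2R4 expression measured by TaqMan qRT-PCR.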
# [7] = read-out: solute carrier (SLC22A1), SLC22A1 (gene 6580); assay: LTEA_HepaRG_SLC22A1: Life Technologies and Expression Analysis (LTEA) Assay for solute carrier (SLC22A1) using HepaRG (AID 2283524)
# How it was run: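 Transcript level of SLC22A1 quantified by qRT-PCR (normalized to three housekeeping genes) after 48 h chemical exposure of HepaRG cells, eight concentrations up to 100 µM, half-log steps, 0.5% DMSO vehicle. Gain or loss relative to DMSO fitted bidirectionally.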
# [8] = read-out: Pyruvate Dehydrogenase Kinase 4 (PDK4), PDK4 (gene 5166); assay: LTEA_HepaRG_PDK4: Life Technologies and Expression Analysis (LTEA) Assay for Pyruvate Dehydrogenase Kinase 4 (PDK4) using HepaRG (AID 2283525)
# How it was run: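 Readout is qRT-PCR of PDK4 transcript, normalized to three housekeeping genes, with bidirectional fitting against 0.5% DMSO vehicle. Differentiated HepaRG cells were treated 48 h in serum-free induction medium, duplicate wells, eight-point half-log series topping at 100 uM.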
# [9] = read-out: Phosphatase and tensin (PTEN), PTEN (gene 5728); assay: LTEA_HepaRG_PTEN: Life Technologies and Expression Analysis (LTEA) Assay for Phosphatase and tensin (PTEN) using HepaRG (AID 2283523)
# How it was run: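 Read-out: TaqMan qRT-PCR of PTEN transcript, normalized to three housekeeping genes, fitted in both directions against 0.5% DMSO. Differentiated human HepaRG cultures received chemicals for 48 h, eight-point half-log series topping at 100 uM.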
# Chain of Nuclear factor NF-kappa-B p105 subunit (Homo sapiens) (P19838 whole entry, looked up): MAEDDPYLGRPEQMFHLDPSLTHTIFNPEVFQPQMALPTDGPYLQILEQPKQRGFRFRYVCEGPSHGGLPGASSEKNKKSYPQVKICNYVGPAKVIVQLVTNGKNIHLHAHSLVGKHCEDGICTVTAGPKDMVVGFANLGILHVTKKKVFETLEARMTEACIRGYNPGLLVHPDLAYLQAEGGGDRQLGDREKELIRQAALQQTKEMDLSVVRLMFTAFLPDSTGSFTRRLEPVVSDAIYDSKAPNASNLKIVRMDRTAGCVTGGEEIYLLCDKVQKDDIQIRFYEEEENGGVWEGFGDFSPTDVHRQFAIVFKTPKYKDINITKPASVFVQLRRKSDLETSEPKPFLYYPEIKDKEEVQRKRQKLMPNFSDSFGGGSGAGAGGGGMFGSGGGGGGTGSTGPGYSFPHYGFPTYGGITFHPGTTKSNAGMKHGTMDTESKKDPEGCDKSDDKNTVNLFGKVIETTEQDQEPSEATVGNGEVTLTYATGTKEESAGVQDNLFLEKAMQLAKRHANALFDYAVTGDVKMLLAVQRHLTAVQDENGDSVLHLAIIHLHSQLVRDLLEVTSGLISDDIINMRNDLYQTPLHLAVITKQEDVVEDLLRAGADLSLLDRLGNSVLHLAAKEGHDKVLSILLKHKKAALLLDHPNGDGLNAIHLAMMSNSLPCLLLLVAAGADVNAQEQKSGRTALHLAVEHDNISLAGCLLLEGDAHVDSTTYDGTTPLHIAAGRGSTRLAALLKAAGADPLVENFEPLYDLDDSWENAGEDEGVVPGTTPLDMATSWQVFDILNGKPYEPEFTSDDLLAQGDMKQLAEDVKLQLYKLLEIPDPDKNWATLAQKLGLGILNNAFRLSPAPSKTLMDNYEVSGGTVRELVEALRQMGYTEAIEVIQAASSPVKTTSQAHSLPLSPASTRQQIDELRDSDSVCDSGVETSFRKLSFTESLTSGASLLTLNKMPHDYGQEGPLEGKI
smiles,measurement,setting,value
ClC1=C(Cl)[C@]2(Cl)[C@@H]3[C@@H](Cl)[C@H]4O[C@H]4[C@@H]3C1(Cl)C2(Cl)Cl,outcome,[1],inactive
same,outcome,[2],inactive
same,outcome,"MYC, MYC (gene 4609)",inactive
same,outcome,[3],inactive
same,outcome,[4],inactive
same,outcome,[5],inactive
same,outcome,[6],inactive
same,AC50,[7],50 µM (active)
same,outcome,[8],inactive
Cc1cc(O)ccc1Cl,outcome,[1],inactive
same,outcome,[2],inactive
same,outcome,"MYC, MYC (gene 4609)",inactive
same,outcome,[3],inactive
same,outcome,[4],inactive
same,outcome,[5],inactive
same,outcome,[6],inactive
same,outcome,[7],inactive
same,outcome,[8],inactive
CCCCCCOC(=O)c1ccccc1C(=O)OCCCCCC,outcome,[1],inactive
same,outcome,[2],inactive
same,outcome,"MYC, MYC (gene 4609)",inactive
same,outcome,[3],inactive
same,outcome,[4],inactive
same,outcome,[5],inactive
same,outcome,[6],inactive
same,outcome,[9],inactive
same,AC50,[7],0.0876 µM (active)
same,outcome,[8],inactive
Cc1ccccc1O,outcome,[1],inactive
same,outcome,[2],inactive
same,outcome,"MYC, MYC (gene 4609)",inactive
same,outcome,[3],inactive
same,outcome,[5],inactive
same,outcome,[6],inactive
same,outcome,[9],inactive
same,outcome,[7],inactive
same,outcome,[8],inactive
CCC(=O)O[C@H]1CC[C@H]2[C@@H]3CCC4=CC(=O)CC[C@]4(C)[C@H]3CC[C@]12C,outcome,[1],inactive
same,outcome,[2],inactive
same,outcome,"MYC, MYC (gene 4609)",inactive
same,AC50,[3],50 µM (active)
same,AC50,[4],13.3 µM (active)
same,outcome,[5],inactive
same,outcome,[6],inactive
same,outcome,[9],inactive
same,outcome,[7],inactive
same,outcome,[8],inactive
ClC1=C(Cl)[C@]2(Cl)[C@@H]3[C@@H]4C[C@@H]([C@H]5O[C@@H]45)[C@@H]3[C@@]1(Cl)C2(Cl)Cl,outcome,[1],inactive
same,outcome,[2],inactive
same,AC50,"MYC, MYC (gene 4609)",9.92 µM (active)
same,outcome,[3],inactive
same,outcome,[5],inactive
same,outcome,[6],inactive
same,AC50,[9],0.0333 µM (active)
same,AC50,[7],50 µM (active)
same,AC50,[8],0.00905 µM (active)
O=C(NC(=O)c1c(F)cccc1F)Nc1cc(Cl)c(OC(F)(F)C(F)F)c(Cl)c1,outcome,[1],inactive
same,outcome,[2],inactive
same,outcome,"MYC, MYC (gene 4609)",inactive
same,outcome,[3],inactive
same,outcome,[5],inactive
same,outcome,[6],inactive
same,outcome,[9],inactive
same,outcome,[7],inactive
same,outcome,[8],inactive
Clc1ccc(C(c2ccccc2Cl)C(Cl)(Cl)Cl)cc1 (stereo not given),outcome,[1],inactive
same,outcome,[2],inactive
same,outcome,"MYC, MYC (gene 4609)",inactive
same,outcome,[3],inactive
same,outcome,[5],inactive
same,outcome,[6],inactive
same,outcome,[9],inactive
same,outcome,[7],inactive
same,outcome,[8],inactive
COS(=O)(=O)OC,outcome,[1],inactive
same,outcome,[2],inactive
same,outcome,"MYC, MYC (gene 4609)",inactive
same,outcome,[3],inactive
same,outcome,[4],inactive
same,outcome,[5],inactive
same,outcome,[6],inactive
same,outcome,[7],inactive
same,outcome,[8],inactive
CC(C)C(=O)OCC(C)(C)C(OC(=O)C(C)C)C(C)C (stereo not given),outcome,[1],inactive
same,outcome,[2],inactive
same,outcome,"MYC, MYC (gene 4609)",inactive
same,outcome,[3],inactive
same,outcome,[5],inactive
same,outcome,[6],inactive
same,outcome,[9],inactive
same,outcome,[7],inactive
same,outcome,[8],inactive
C=CC(=O)NCNC(=O)C=C,outcome,[1],inactive
same,outcome,[2],inactive
same,outcome,"MYC, MYC (gene 4609)",inactive
same,outcome,[3],inactive
same,outcome,[5],inactive
same,outcome,[6],inactive
same,outcome,[9],inactive
same,AC50,[7],30.6 µM (active)
same,outcome,[8],inactive
COc1ccc(O)c(C(C)(C)C)c1,outcome,[1],inactive
same,outcome,[2],inactive
same,outcome,"MYC, MYC (gene 4609)",inactive
same,outcome,[3],inactive
same,outcome,[4],inactive
same,outcome,[6],inactive
same,outcome,[8],inactive
CCSC(=O)N(CC)C1CCCCC1,outcome,[1],inactive
same,outcome,[2],inactive
same,outcome,"MYC, MYC (gene 4609)",inactive
same,outcome,[3],inactive
same,outcome,[5],inactive
same,outcome,[6],inactive
same,outcome,[9],inactive
same,outcome,[7],inactive
same,outcome,[8],inactive
N#Cc1ccc(N(CC(N)=O)CC(F)(F)F)cc1C(F)(F)F,outcome,[1],inactive
same,outcome,[2],inactive
same,outcome,"MYC, MYC (gene 4609)",inactive
same,outcome,[3],inactive
same,AC50,[4],10.5 µM (active)
same,outcome,[6],inactive
same,outcome,[7],inactive
same,outcome,[8],inactive
CCC(C)c1cc([N+](=O)[O-])cc([N+](=O)[O-])c1O (stereo not given),AC50,[1],2.73 µM (active)
same,AC50,[2],3.93 µM (active)
same,AC50,"MYC, MYC (gene 4609)",9.27 µM (active)
same,AC50,[3],2.23 µM (active)
same,AC50,[4],1.26 µM (active)
same,outcome,[5],inactive
same,AC50,[6],1.25 µM (active)
same,AC50,[9],5.41 µM (active)
same,AC50,[7],1.74 µM (active)
same,outcome,[8],inactive
